# Laboratory results: PubChem BioAssay (NCATS)
# Results filed as inconclusive are left out. The source made the active and inactive calls. Unless noted, calls follow the shape of the dose curve; as a rule, active = well fitted curve in the direction sought with a large enough effect; inconclusive = small, poorly fitted or top-dose-only effect, or another doubt; inactive = no such curve, though single readings can be large; an effect the other way counts as inactive or inconclusive.
# Legend:
# [1] = Confirmatory screen GU Rhodamine qHTS for Zika virus inhibitors qHTS (AID 1347157); also: nearly all actives have a fitted effect of over 70% in size; also: potency is read from the fitted curve at half-maximal effect;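 as to activity change, negative = inhibition: plate controls were no-inhibitor wells for no effect and no-enzyme wells for full effect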
# Outline: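 Percent inhibition came from the 15-min rise in Rhodamine110 fluorescence (1.5 microM substrate, ~15% conversion), normalized to no-inhibitor and no-enzyme wells and Hill-fitted. Unlinked protease, 25 nM, pH 8.0 Tris buffer; compounds up to 114 microM, 15-min preincubation.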
# [2] = Confirmatory screen NINDS Rhodamine qHTS for Zika virus inhibitors (AID 1347161); also: nearly all actives have a fitted effect of over 60% in size; also: potency is read from the fitted curve at half-maximal effect;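 as to activity change, negative = inhibition: purified Zika NS2B-NS3 protease with linked NS2B cofactor domain and Rhodamine110 peptide substrate; plate controls were no-inhibitor control for no effect and no-enzyme control for full effect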
# Outline: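 Percent inhibition, normalized to uninhibited and enzyme-free controls, is fitted to a 4-parameter Hill equation. Fluorescence change comes from a 15-min cleavage of 1.5 microM bis-peptide Rhodamine110 substrate by 25 nM linked NS2B-NS3 at room temperature.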
# [3] = tested on: Zika virus NS2B-NS3 protease (linked construct); assay: 384 well plate NINDS Rhodamine confirmatory qHTS for Zika virus inhibitors (AID 1347164);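 also: fluorescence from protease cleavage of Ac-LKRR-rhodamine 110 substrate; nearly all actives have a fitted effect of over 65% in size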; also: potency is read from the fitted curve at half-maximal effect;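 as to activity change, negative = inhibition: top concentration of the series differs between compounds; plate controls were no-inhibitor control for no effect and no-enzyme control for full effect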
# Outline: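 Enzyme (final 5/30/60 nM) + cpd (DMSO), ~15 min; add Ac-LKRR-Rd 10 microM final; 25 min RT, dark; FI ex 485/em 538; normalized to no-enzyme, no-inhibitor ctrls; aprotinin intraplate ctrl.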
# [4] = molecular target: Lysosomal acid glucosylceramidase (Homo sapiens) (UniProt P04062); assay: Glucocerebrosidase-p2 (AID 348; in the data active = potency below about 10 µM; also: potency is read from the fitted curve at half-maximal effect); conditions: purified GBA, blue fluorogenic substrate, 40 min
# Sequence of Lysosomal acid glucosylceramidase (Homo sapiens) (P04062 whole entry, looked up): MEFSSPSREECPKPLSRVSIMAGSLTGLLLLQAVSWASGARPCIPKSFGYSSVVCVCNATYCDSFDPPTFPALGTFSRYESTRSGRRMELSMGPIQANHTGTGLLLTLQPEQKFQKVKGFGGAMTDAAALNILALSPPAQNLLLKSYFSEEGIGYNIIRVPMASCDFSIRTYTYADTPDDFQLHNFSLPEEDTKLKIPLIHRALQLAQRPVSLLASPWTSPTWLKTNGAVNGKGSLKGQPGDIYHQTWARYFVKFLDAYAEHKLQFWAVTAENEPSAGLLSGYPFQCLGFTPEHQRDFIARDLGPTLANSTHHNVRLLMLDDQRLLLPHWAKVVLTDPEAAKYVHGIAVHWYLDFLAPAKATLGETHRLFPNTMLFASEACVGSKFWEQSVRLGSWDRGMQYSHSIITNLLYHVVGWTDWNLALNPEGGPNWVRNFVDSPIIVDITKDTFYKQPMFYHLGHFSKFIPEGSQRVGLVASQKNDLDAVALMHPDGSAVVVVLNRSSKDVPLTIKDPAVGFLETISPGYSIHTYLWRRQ
# Outline: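 Normal human glucocerebrosidase (0.2 nM) with blue fluorogenic substrate (80 uM final) in citrate/phosphate pH 5.9 with 10mM sodium taurocholate, 0.01% tween-20; 40 min RT, NaOH/glycine stop; fluorescence Ex 365/Em 440; AC50 from a titration from 0.6 nM upwards.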
# [5] = AP1 Signaling Pathway (AID 357; active = well fitted curve in either direction with a large enough effect, not every such curve was filed as active;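 also: ME-180 reporter cells stimulated with EGF at its EC50 level; % is scaled to controls: 0 for no effect and ±100 for the full control effect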); conditions: ME-180 (cervical carcinoma) AP-1-bla reporter, EGF-induced, beta-lactamase ratio, 5 h; at 7.69 µM (top of the series)
# Outline: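 Cells are seeded overnight, exposed to compound titrations and an EC50 level of EGF for 5 hours at 37 °C, then loaded with CCF4 dye for 2.5 hours. Beta-lactamase activity under the AP-1 element is read as a blue/green ratio.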
# [6] = molecular target: Cytochrome P450 1A2 (Homo sapiens) (UniProt P05177); assay: p450-cyp1a2 (AID 410; calls by dose curve;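 also: -100% = full effect of reference inhibitor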)
# Sequence of Cytochrome P450 1A2 (Homo sapiens) (P05177 whole entry, looked up): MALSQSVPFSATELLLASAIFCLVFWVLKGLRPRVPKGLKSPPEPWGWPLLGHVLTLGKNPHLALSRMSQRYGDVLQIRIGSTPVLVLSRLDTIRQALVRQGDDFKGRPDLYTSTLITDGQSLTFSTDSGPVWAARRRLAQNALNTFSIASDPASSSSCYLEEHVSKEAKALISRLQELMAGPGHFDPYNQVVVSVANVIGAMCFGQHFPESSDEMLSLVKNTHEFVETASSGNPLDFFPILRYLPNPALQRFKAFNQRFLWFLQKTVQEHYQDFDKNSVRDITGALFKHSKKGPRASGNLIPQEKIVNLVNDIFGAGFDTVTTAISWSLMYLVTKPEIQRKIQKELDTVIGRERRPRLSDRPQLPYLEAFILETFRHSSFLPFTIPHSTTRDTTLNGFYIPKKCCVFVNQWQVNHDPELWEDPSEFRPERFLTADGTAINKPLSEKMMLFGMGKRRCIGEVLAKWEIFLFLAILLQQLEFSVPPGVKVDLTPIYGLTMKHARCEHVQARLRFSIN
# Outline: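 O-Demethylation of luciferin 6' methyl ether by human CYP1A2 is monitored as luciferase luminescence. Substrate sits at Km (100uM); enzyme is 20nM. Values are scaled to 57 uM furafylline as maximal inhibition.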
# [7] = NFAT Signaling Pathway (AID 444; active = well fitted curve in either direction with a large enough effect, not every such curve was filed as active;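 also: carbachol stimulus at about its EC50 of 1 µM final; % is scaled to controls: 0 for no effect and ±100 for the full control effect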); conditions: Jurkat NFAT-bla M1, carbachol, beta-lactamase ratio, 5 h; at 7.69 µM (top of the series)
# Outline: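 Read-out: CCF4 FRET ratio (460 nm/530 nm) after 1 h RT dye loading, used for %activity and AC50 from titration series. Cells: Jurkat NFAT-β-lactamase/M1 line, treated with compound plus 1 uM carbachol for 5 h, 37 °C.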
# [8] = molecular target: Glucocorticoid receptor (Homo sapiens) (UniProt P04150); assay: GR-GFP Redistribution (AID 450;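 active = compounds whose dose series gives a full or clear partial fitted curve of increased nuclear translocation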; also: potency is read from the fitted curve at half-maximal effect); conditions: U2OS GR-GFP nuclear translocation, laser cytometry, 2 h
# Sequence of Glucocorticoid receptor (Homo sapiens) (P04150 whole entry, looked up, the tested form may be a part): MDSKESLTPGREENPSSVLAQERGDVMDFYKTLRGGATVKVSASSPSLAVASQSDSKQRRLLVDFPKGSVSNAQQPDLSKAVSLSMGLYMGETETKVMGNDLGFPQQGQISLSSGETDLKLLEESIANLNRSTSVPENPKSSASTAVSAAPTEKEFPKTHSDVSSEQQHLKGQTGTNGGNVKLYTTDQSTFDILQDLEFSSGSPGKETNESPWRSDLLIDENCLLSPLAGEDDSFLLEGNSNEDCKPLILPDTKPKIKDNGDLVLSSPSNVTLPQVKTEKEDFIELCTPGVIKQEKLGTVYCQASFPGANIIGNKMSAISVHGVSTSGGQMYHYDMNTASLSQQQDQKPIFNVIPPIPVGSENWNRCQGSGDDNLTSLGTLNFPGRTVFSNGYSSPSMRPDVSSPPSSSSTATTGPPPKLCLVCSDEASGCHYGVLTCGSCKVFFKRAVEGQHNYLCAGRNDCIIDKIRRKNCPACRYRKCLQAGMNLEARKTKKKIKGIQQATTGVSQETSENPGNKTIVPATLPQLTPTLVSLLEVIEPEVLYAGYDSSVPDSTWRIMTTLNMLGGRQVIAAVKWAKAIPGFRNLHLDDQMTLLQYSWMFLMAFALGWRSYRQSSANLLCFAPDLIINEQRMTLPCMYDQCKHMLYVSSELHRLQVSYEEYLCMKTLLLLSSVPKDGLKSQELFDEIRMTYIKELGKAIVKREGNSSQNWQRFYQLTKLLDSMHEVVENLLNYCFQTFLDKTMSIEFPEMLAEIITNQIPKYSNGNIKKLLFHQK
# [9] = molecular target: Glucocorticoid receptor (Homo sapiens) (UniProt P04150); assay: GR-EFC Redistribution (AID 451; calls by dose curve; also: potency is read from the fitted curve at half-maximal effect); conditions: CHO-K1 GR-EFC translocation, beta-gal luminescence, 2 h
# Outline: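 Translocation of GR-ED fusion to nuclear EA restores b-gal, read by luminescence after 1 h room-temperature detection. Engineered CHO-K1 biosensor cells, 1,000/well, exposed 2 h at 37 C to titrations up to 46 uM final.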
# [10] = molecular target: 3',5'-cyclic-AMP phosphodiesterase 4B (Homo sapiens) (UniProt Q07343); assay: qHTS Assay for Inhibitors of PDE-IV (AID 607; active = well fitted activation curve with a large enough effect in the main read-out, with a control signal flat, not every such curve was filed as active; also: % of control where 0% means no effect)
# Sequence of 3',5'-cyclic-AMP phosphodiesterase 4B (Homo sapiens) (Q07343 whole entry, looked up): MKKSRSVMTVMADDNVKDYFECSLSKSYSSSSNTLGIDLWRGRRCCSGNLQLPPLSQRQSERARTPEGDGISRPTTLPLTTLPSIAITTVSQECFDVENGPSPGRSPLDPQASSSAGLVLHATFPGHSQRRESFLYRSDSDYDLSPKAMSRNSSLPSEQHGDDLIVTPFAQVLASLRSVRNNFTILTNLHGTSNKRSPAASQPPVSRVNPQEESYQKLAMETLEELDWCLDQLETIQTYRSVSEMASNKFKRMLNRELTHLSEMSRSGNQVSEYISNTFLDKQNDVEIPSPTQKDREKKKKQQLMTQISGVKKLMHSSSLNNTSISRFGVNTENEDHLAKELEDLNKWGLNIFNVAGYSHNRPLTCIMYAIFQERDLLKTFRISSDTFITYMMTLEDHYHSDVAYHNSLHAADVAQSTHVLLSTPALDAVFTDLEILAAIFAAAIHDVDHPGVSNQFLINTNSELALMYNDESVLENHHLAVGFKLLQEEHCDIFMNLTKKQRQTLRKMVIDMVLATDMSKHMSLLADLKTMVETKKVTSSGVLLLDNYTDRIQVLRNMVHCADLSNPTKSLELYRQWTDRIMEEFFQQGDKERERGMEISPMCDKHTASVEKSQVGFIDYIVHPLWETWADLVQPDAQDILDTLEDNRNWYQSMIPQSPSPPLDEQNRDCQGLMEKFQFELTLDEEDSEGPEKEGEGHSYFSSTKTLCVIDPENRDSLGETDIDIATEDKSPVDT
# Outline: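 HEK293 ACTOne cells with CNG channel (1000/well), endogenous PDE4; membrane potential dye, compounds up to 22.9 uM final. Fluorescence Ex 535/Em 590; RO 20-1724 (100 uM final) as reference.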
# [11] = molecular target: Cytochrome P450 3A4 (Homo sapiens) (UniProt P08684); assay: qHTS Assay for Activators of Cytochrome P450 3A4 (AID 885); also: nearly all actives have a fitted effect of over 65% in size
# Sequence of Cytochrome P450 3A4 (Homo sapiens) (P08684 whole entry, looked up): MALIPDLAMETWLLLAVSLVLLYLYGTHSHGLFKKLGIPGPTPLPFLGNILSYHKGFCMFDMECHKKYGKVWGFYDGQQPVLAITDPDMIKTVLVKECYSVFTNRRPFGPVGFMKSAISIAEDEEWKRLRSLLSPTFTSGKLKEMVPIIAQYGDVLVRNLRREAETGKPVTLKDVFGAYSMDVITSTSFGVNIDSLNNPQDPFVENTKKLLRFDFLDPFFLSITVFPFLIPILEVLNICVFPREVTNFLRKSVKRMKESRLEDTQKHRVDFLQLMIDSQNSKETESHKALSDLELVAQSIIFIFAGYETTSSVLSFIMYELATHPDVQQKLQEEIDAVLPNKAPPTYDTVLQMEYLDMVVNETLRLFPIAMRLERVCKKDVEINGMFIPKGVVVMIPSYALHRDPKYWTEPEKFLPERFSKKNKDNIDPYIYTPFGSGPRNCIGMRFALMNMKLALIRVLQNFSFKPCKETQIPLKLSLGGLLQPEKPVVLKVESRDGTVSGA
# Outline: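 Human CYP3A4 dealkylates Luciferin-PPXE to luciferin, which luciferase detection converts to light. Substrate was at its KM (25uM), buffer 200mM KPO4, reaction 60 min at RT.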
# [12] = ZIKV-mCherry secondary qHTS for Zika virus inhibitors (AID 1347158); also: top concentration of the series differs between compounds
# Outline: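 Compounds were tested in Vero monkey kidney cells infected with recombinant mCherry-expressing Zika virus at MOI 1 for 48-72 h at 37 °C. Fixed cells were nuclear-stained and imaged, and infection rate was taken as the fraction of mCherry-positive cells.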
# [13] = tested on: Zika virus NS2B-NS3 protease (linked); assay: 384 well plate NINDS AMC confirmatory qHTS for Zika virus inhibitors (AID 1347163); also: potency is read from the fitted curve at half-maximal effect; nearly all actives have a fitted effect of over 50% in size
# Outline: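 Fluorescence at 355/460 nm was read after 25 minutes of cleavage of 30 microM Ac-VKTGKR-AMC at room temperature, in the dark. Before substrate addition, compounds (up to 1 mM final) sat ~15 minutes with 5, 30 or 60 nM linked protease. Signals were normalized to no-enzyme and no-inhibitor wells.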
# [14] = Confirmation and Secondary Assay for Modulators of Hemoglobin Beta Chain Splicing at IVS2 654 locus (AID 910);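 also: HeLa cells stably carrying EGFP split by mutant beta-globin IVS2-654 intron; per-well total GFP intensity by laser scanning cytometry after 2-day treatment; % of control where 0% means no effect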
# Outline: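 Readout: per-well total peak green fluorescence (488 nm ex, 500–520 nm em) from objects 5–250 µm, reflecting correct splicing of an EGFP-654 reporter. Compounds were applied for 2 days at 37 °C to overnight-plated HeLa EGFP-654 cells; controls were DMSO and 500 nM IVS2-654 PNA.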
# [15] = Confirmation and Secondary Assay for Modulators of Hemoglobin Beta Chain Splicing at IVS2 705 locus (AID 930);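 also: HeLa cells stably expressing the EGFP-705 splicing reporter; GFP fluorescence per well restored by corrected splicing of the IVS2-705 intron in EGFP; % of control where 0% means no effect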
# Outline: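 Fluorescence gain (488 nm laser, 500-520 nm PMT) reflects restored correct splicing of a mutant IVS2-705 intron inside EGFP in stably transfected HeLa cells after 2-day compound treatment.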
# [16] = qHTS Assay for Lipid Storage Modulators (AID 1519; calls by dose curve; as to activity change, negative = inhibition: % is scaled to controls: 0 for no effect and ±100 for the full control effect); conditions: Drosophila S3 cells, BODIPY lipid droplet/cell ratio, laser cytometry, cells loaded with oleic acid
# Outline: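 Cells seeded at 5,000 per well were treated with compounds over a concentration series and loaded with oleic acid (400 uM, as added). Lipid droplet fluorescence (488 nm excitation, 500-530 nm channel) was read by laser-scanning cytometry and normalized to 20 uM Triacsin C.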
# [17] = molecular target: Cytochrome P450 2D6 (Homo sapiens) (UniProt P10635); assay: Cytochrome P450 family 2 subfamily D member 6 (CYP2D6) small molecule antagonists: luciferase biochemical (cell-free) qHTS assay (AID 1645840; active = well fitted curve in the direction sought with a large enough effect in the repeat runs; an effect the other way counts as inactive or inconclusive; also: potency is read from the fitted curve at half-maximal effect; nearly all actives have a fitted effect of over 55% in size)
# Sequence of Cytochrome P450 2D6 (Homo sapiens) (P10635 whole entry, looked up): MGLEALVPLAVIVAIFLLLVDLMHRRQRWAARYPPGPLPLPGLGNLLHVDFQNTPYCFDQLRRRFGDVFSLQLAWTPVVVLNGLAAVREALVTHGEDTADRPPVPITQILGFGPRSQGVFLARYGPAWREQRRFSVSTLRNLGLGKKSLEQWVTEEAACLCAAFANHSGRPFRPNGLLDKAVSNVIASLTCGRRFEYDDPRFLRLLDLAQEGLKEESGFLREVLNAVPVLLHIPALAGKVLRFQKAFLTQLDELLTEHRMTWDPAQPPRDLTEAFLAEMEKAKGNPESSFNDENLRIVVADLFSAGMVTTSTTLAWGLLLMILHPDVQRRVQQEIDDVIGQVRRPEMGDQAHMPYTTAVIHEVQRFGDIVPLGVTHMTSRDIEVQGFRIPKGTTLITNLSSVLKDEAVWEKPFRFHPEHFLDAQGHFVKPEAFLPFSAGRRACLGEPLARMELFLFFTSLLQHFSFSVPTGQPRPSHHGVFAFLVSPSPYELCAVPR
# Outline: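 P450-Glo CYP2D6 system: proluciferin substrate converted by enzyme to luciferin, read by luminescence proportional to activity. Enzyme-substrate mix with compound 10 min at room temperature, then NADPH regeneration 1 h before detection reagent.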
# [18] = molecular target: Cytochrome P450 2C9 (Homo sapiens) (UniProt P11712); assay: Cytochrome P450 family 2 subfamily C member 9 (CYP2C9) small molecule antagonists: luciferase biochemical (cell-free) qHTS assay (AID 1645842; active = well fitted curve in the direction sought with a large enough effect in the repeat runs; an effect the other way counts as inactive or inconclusive; also: potency is read from the fitted curve at half-maximal effect; nearly all actives have a fitted effect of over 55% in size)
# Sequence of Cytochrome P450 2C9 (Homo sapiens) (P11712 whole entry, looked up): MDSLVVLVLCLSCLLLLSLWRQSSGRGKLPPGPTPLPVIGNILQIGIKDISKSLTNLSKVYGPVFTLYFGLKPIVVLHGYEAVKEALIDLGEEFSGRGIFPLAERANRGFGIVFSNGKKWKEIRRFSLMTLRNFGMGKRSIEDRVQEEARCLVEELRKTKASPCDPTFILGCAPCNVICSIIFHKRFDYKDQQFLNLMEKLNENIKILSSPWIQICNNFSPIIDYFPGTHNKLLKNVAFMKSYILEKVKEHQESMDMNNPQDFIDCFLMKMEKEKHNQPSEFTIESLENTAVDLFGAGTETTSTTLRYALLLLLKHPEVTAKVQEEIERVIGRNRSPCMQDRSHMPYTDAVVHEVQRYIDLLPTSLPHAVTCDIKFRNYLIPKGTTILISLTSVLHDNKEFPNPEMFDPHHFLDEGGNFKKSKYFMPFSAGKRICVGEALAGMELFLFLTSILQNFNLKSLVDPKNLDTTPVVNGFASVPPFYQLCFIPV
# Outline: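 P450-Glo CYP2C9 system: proluciferin substrate with enzyme in mix containing 0.4% BSA, 10 min at room temperature, then NADPH regeneration solution added and incubated 1 h at 37C. Detection reagent stopped reaction; luminescence read after 20 min as RLU.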
# [19] = Tertiary RLuc qRT-PCR qHTS assay for Zika virus inhibitors (AID 1347169); also: top concentration of the series differs between compounds; % is scaled to controls: 0 for no effect and ±100 for the full control effect; nearly all actives have a fitted effect of over 55% in size
# Outline: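 Vero, 1,000 cells/well, o/n 37 C; cpd pinned in DMSO; ZIKV-RLuc Cambodian, MOI 1-2, 48-72 h 37 C; live-cell RLuc substrate, lum read at 1-1.5 h.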
smiles,measurement,setting,value
CCOC(=O)c1ccc(N2C(=O)c3n[nH]c(-c4cccs4)c3C2c2ccc(Cl)cc2Cl)cc1 (stereo not drawn),Potency,[1],31.6 µM (active)
same,Potency,[2],25.1 µM (active)
same,Potency,[3],44.7 µM (active)
O=C(O)c1c(Br)c(Br)c(Br)c(Br)c1C1c2ccc(O)cc2Oc2cc(O)ccc21,Potency,[4],7.36 µM (active)
same,"activity change, negative = inhibition",[5],-20.1% (inactive)
same,"activity change, negative = inhibition",[6],-6.8% [at 2.29 µM] (inactive)
same,"activity change, negative = inhibition",[7],-6.47% (inactive)
same,Potency,[8],> 46 µM (inactive)
same,Potency,[9],> 9.22 µM (inactive)
same,Potency,[10],inactive
same,"activity change, positive = activation",[11],-36% [at 11.4 µM] (inactive)
same,Potency,[1],12.6 µM (active)
same,Potency,[12],inactive
same,Potency,[13],14.1 µM (active)
O=C1c2ccc(O)c(O)c2C(=O)c2c(O)ccc(O)c21,outcome,[14],inactive
same,outcome,[15],inactive
same,"activity change, negative = inhibition",[16]; at 57.5 µM (top of the series),6.47% (inactive)
same,max response,[16]; measured here: cell count channel max response,-10.7%
same,max response,[16]; measured here: lipid channel max response,-3.59%
same,Potency,[1],12.6 µM (active)
same,Potency,[12],inactive
same,Potency,[13],31.6 µM (active)
same,Potency,[3],inactive
same,Potency,[17],21.3 µM (active)
same,Potency,[18],19 µM (active)
COc1cc(C2Nc3ccccc3-c3nnc(SCc4ccc(Cl)cc4)nc3O2)ccc1OCC(=O)O (stereo not drawn),Potency,[1],28.2 µM (active)
same,Potency,[12],inactive
same,Potency,[2],25.1 µM (active)
same,Potency,[13],282 µM (active)
same,Potency,[3],79.4 µM (active)
same,Potency,[19],inactive
Cc1ccc(OCC(=O)Nc2ccccc2C(=O)OCc2cc(=O)n3nc(C4CC4)sc3n2)cc1,Potency,[1],inactive
same,Potency,[2],inactive
